Screening results (PubChem BioAssay)
ERK EGF inh: inhibitors of EGF-stimulated ERK signaling pathway | HEK293-V1b, EGF-stimulated phospho-ERK AlphaScreen | hit rate 0.41% among 130,000 | Potency, µM (top dose mostly 11.5 µM), for the others: at the highest dose activity change, negative = inhibition, actives largely listed as inhibitors; active means well fitted inhibition curve with a large enough effect;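 further: plate controls were stimulated vehicle wells for no effect and unstimulated vehicle basal for full effect; nearly all actives have a fitted effect of over 55% in size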
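Concentration-response of compounds against EGF-driven ERK phosphorylation in V1b-expressing HEK293 cells; 30 min preincubation, 5 min EGF, AlphaScreen detection; Normalized to DMSO basal and 25 nM EGF.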
* marks the source's active call; other numbers are inactive results; [ ] = dose if it differs, or a comment. The sample as a whole holds a higher share of hits than the screen did. Potency means the concentration at half of the fitted maximal effect.

SMILES | ERK EGF inh
Cc1cccc2cc(/C=N/NC(=O)c3ccccc3O)c(Cl)nc12 | 20µM*
Cc1nnc(C)c2c(C)n(-c3ccc4ncccc4c3)c(C)c12 | -4%
COc1ccc(/C=N\Nc2ccccc2[N+](=O)[O-])c(C(=O)O)c1OC | -11%[57.5 µM]
Clc1ccc(/C=N/N2CCN(Cc3ccccc3Cl)CC2)cc1 | -4%
O=S(=O)(c1ccc(NC(=S)N/N=C/c2ccc(O)c(O)c2)cc1)N1CCOCC1 | -5%[57.5 µM]
O=C(CSc1nnc2c(n1)[nH]c1ccccc12)Nc1ccc(S(=O)(=O)Nc2ncccn2)cc1 | -1%
COc1ccc(-n2c(=O)c(-c3cccs3)nc3cnc(Oc4ccccc4)nc32)cc1 | -2%
COc1cc(/C=N/NC(=O)c2cccnc2)ccc1OC(=O)c1ccc([N+](=O)[O-])cc1 | -2%
O=C1c2cccc3cccc(c23)C(=O)N1CCN1CCN(CC(O)COCc2ccc(Cl)cc2)CC1 (stereo not given) | 32µM*
COc1ccc(/C=C/C(=O)O)cc1Cl | -2%[57.5 µM]
COc1ccccc1N1CCN(/N=C/C=C/c2ccccc2[N+](=O)[O-])CC1 | 20µM*
COc1ccccc1NS(=O)(=O)c1cc(NC(C)=O)ccc1N1CCCCC1 | 2%
CC1=NN(c2ccccc2)C(=O)/C1=C\c1cc(C)n(-c2ccccc2)c1C | -5%
C=CC1=C(C)C2=NC1=CC1=NC(=CC3=NC(=CC4=NC(=C2)C(C)=C4CCC(=O)O)C(CCC(=O)O)=C3C)C(C=C)=C1C.[Zn] | 2%
COc1ccc(-n2c(=O)cnc3cnc(Nc4ccccc4)nc32)cc1 | -23%
NC(=O)c1ccc(N2CCCCCC2)c([N+](=O)[O-])c1 | 15%
O=C1C=C(Nc2ccc(Cl)cc2)CC(c2ccc(Cl)cc2)C1 (stereo not given) | 14µM*
COc1ccc(-c2nc(-c3cccnc3)no2)cc1 | 1%[57.5 µM]
COCC1=C2c3ccccc3[C@H](C[N+](=O)[O-])C(C(=O)OC)(C(=O)OC)CC2C2C(=O)N(c3ccccc3)C(=O)C2C1 (stereo not given in full) | 5%
COc1ccccc1NS(=O)(=O)c1cc(NC(=S)NCC2CCCO2)ccc1C (stereo not given) | 6%
COc1ccccc1/C=C/C=N\N1CCN(Cc2ccccc2Cl)CC1 | 18µM*
COc1ccc(NC(=O)c2ccccc2[N+](=O)[O-])cc1 | -1%
CN(C)c1ccc(C(=O)c2ccc(O)cc2O)cc1 | -1%
CN(C)c1ccc(C(=O)NNC(=O)c2ccc(Cl)cc2)cc1 | -1%[57.5 µM]
NCCC[C@@H](CC(=O)N[C@@H]1CCCC[C@H]1C(=O)N[C@H](CC(=O)N[C@@H](CCC(=O)O)CC(=O)O)Cc1ccccc1)NC(=O)C[C@H](CO)NC(=O)[C@@H]1CNCC[C@H]1N | -7%
SMILES | ERK EGF inh
CCCCC#Cc1nc(N)c2ncn([C@@H]3O[C@H](C(=O)NCC)[C@@H](O)[C@H]3O)c2n1 | -6%
CCCCC/C=C\C/C=C\C/C=C\C/C=C\CCCC(=O)O[C@@H](CO)COC(=O)CCCCCCCCCCCCCCCCC | 13%
OCC1O[C@H](OC2C(CO)O[C@@](O)(CO)C2O)C(O)C(O)C1O (stereo not given in full) | 24%
CC[C@]1(O)C[C@@H]2CN(CCc3c([nH]c4ccccc34)[C@](C(=O)OC)(c3cc4c(cc3OC)N(C=O)[C@H]3[C@@](O)(C(=O)OC)[C@H](C(=O)OC)[C@@]5(CC)C=CCN6CC[C@]43[C@H]65)C2)C1 | 6%
Cc1ccc(N=Nc2ccc(O)c3ncccc23)cc1C | -6%
O=[N+]([O-])c1cc(-n2cccc2)ccc1N1CCOCC1 | 28µM*
O=[N+]([O-])c1cc(/C=N/N2CCN(c3ccccc3)CC2)ccc1Cl | 6%
COc1ccc(Oc2ncc3nc(CCc4ccccc4)c(=O)n(C4CC4)c3n2)cc1 | 8%
C=CCN1C(=O)S/C(=C/c2ccc(Sc3nc4ccccc4[nH]3)o2)C1=O | 25µM*
Cc1ccc(CN=c2c([N+](=O)[O-])nn(-c3ccc4c(c3)OCCO4)n2O)cc1 | 9%
O=C1C=C(Nc2ccc(Cl)cc2)CC(c2ccco2)C1 (stereo not given) | 2%
CC(C)(C)OC(=O)NCCCC1=CC2=CC(=O)C(C)(OC(=O)C3CCCC3)C(=O)C2=CO1 (stereo not given) | -4%
O=C(c1cccc(F)c1)N1CCC2(CCN(Cc3ccccc3)CC2)CC1 | 9%
O=[N+]([O-])c1ccc(N2CCN(c3ccccc3O)CC2)c(Cl)c1 | 21%
COc1ccc2c(c1)OCC(Cc1ccc(OC)c(OC(C)=O)c1)C2=O (stereo not given) | 1%
COc1ccc(C(=O)/C=C/c2ccc(N3CCCCC3)c([N+](=O)[O-])c2)cc1 | 32µM*
O=C(NCc1ccc2c(c1)OCO2)O[C@@H]1C(=O)c2cc(Br)ccc2O[C@H]1c1ccc2c(c1)OCO2 | -11%
Cc1nc2ccccc2nc1OCC(=O)Nc1ccc(F)cc1 | -11%
Cc1ccc(-c2nc(NCc3ccco3)c3ccccc3n2)cc1 | -5%
